Source: PubChem (National Center for Advancing Translational Sciences (NCATS))
Six1-Eya2 blk: blocks human Six1 binding to Eya2; activity change, % (test concentration not listed); AID 651725; Q15475+O00167; AlphaScreen GST-Six1/His-Eya2 binding, biochemical; active compounds read low; 360,000 compounds, 0.56% hits; in the data active means activity change below about -65%; inconclusive means mostly about -30% to -63%
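AlphaScreen with GST-Six1 and His-Eya2 (5X mix: 250 nM and 500 nM), glutathione donor and nickel acceptor beads; buffer 50 mM Tris pH 8.0, 300 mM NaCl, 1 mM TCEP; 1 h at 37 C in the dark.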
Eya2 phos inh: inhibitors of human Eya2 phosphatase activity. recombinant Eya2, OMFP fluorescence dephosphorylation (OMFP is methylfluorescein phosphate). Potency, µM (highest dose often 76.9 µM), without a hit: top-dose activity, negative = inhibition, hits mostly inhibitors. O00167. 330,000 compounds, 0.006% hits; further: potency means the concentration at half of the fitted maximal effect
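Eya2 protein (added as 0.2 uM solution) was preincubated with compound for 10 min at ambient temperature in 50 mM HEPES pH 7.5, 50 mM NaCl, 5 uM MgCl2, 0.05% BSA, 1 mM DTT. OMFP (added at 50 uM) then reacted 10 min; fluorescence read at 485/525 nm.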
Apoferritin bind: candidate novel general anesthetic via apoferritin binding; 350,000 compounds, 0.074% hits; AID 485281; apoferritin/1-aminoanthracene competitive binding, fluorescence; Potency, µM (highest dose often 77.5 µM), inactives show at the top dose activity change, negative = displacement, most hits filed as inhibitors; further: potency means the concentration at half of the fitted maximal effect; nearly all actives have a fitted effect of over 20% in size
Target sequence (P02791 2-175 limits assumed): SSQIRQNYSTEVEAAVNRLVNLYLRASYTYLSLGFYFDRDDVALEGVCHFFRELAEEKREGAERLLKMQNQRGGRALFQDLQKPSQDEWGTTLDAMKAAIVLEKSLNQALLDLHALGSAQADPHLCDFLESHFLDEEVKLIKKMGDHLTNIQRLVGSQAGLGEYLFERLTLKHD
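Horse-spleen apoferritin (10 uM) was mixed with 50% saturated 1-aminoanthracene in PBS, exposed to compounds for 10 min at room temperature, and read for fluorescence (ex 380 nm, em 535 nm). Competitive displacement was fitted with a four-parameter Hill equation.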
GALK inhibitor: blocks human galactokinase activity | Potency, µM (series often up to 57.5 µM), without a hit: top-dose activity change, negative = inhibition, usual class: inhibitors | 270,000 compounds, 0.007% hits | Purified GALK, Kinase-Glo residual ATP luminescence | AID 1868 | P51570; further: potency means the concentration at half of the fitted maximal effect
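ATP-depletion format; final 35 uM ATP, 100 uM D-galactose, 5 nM enzyme; pH 8.0 HEPES/Mg2+ buffer; 60 min RT; luminescence read 10 min after detection reagent.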
CtBP-E1A blk: inhibitors of CtBP/E1A interaction | activity change, % (concentration not given with the values) | 340,000 compounds, 0.49% hits | AlphaScreen GST-E1A/His-CtBP binding, 1536-well; active compounds read low; in the data active means activity change below about -65%; inconclusive means mostly about -30% to -63%
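Homogeneous bead-based format: GST-tagged E1A captured on glutathione donor beads, His-tagged CtBP on nickel acceptor beads; compounds precede bead addition by 2 h at 37 °C.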
KDM4E inh: inhibitors of human JMJD2E histone demethylase; JMJD2E catalytic domain, FDH-coupled NADH fluorescence (FDH is formaldehyde dehydrogenase); Potency, µM (titrated, usually from 57.1 µM), for inactives: at the top dose activity change, negative = inhibition, usual class: inhibitors; 230,000 compounds, 1.6% hits; active means well fitted inhibition curve with a large enough effect, not every such curve was filed as active; inconclusive means small, poorly fitted or top-dose-only effect, or another doubt; inactive means no such curve, though single readings can be large or run the other way;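 further: potency means the concentration at half of the fitted maximal effect; 0% = wells with enzyme and -100% = buffer wells without enzyme; nearly all actives have a fitted effect of over 50% in size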
Target sequence (B2RXH2 1-337 limits assumed): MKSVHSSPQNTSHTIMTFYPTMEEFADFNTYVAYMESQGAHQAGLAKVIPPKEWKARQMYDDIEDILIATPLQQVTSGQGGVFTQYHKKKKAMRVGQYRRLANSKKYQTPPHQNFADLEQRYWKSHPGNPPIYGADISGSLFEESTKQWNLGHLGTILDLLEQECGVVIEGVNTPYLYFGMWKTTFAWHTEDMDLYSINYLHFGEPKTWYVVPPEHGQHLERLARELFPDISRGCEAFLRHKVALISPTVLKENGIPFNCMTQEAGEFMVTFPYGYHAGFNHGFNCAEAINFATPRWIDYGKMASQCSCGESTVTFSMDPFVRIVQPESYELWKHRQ
* marks the source's active call; other numbers are inactive results; u = inconclusive; x = no result shown; ! = not active in a repeat. This is one part of a sample in which hits are shown more often than they occur. Unless noted, the call rests on the fitted dose curve; in most records, active means well fitted curve in the direction sought with a large enough effect; inconclusive means small, poorly fitted or top-dose-only effect, or another doubt; inactive means no such curve, though single readings can be large; an effect the other way counts as inactive or inconclusive. Unless noted, on the % scale 0 is the no-effect control and ±100 the full control effect.

SMILES	Six1-Eya2 blk	Eya2 phos inh	Apoferritin bind	GALK inhibitor	CtBP-E1A blk	KDM4E inh
COc1cccc(C(NC(C)=O)c2nc(-c3cccs3)cs2)c1 (stereo not given)	6.3	x	x	x	5.5	x
COC(=O)c1ccccc1NC(=O)Cn1nc(C)c2nn(-c3ccc(Cl)cc3)c(C)c2c1=O	x	x	-5.8%	x	x	x
CCCCC1=CC2=C(c3ccco3)C(=O)C(C)(OC(=O)c3ccc(OC)cc3)C(=O)C2=CN1Cc1ccco1 (stereo not given)	-27.8	9.8%	-13.8%	-5.1%	-23.6	12.6µM*!
CCOc1cc(/C=N/Nc2nn3cnnc3c3ccccc23)ccc1O	-88.0*	-6.4%	-7.9%	-7.5%	-66.7*	11.8%
COc1ccc(S(=O)(=O)NCCSC(C)(C)C)c(Cl)c1Cl	-0.8	-4.4%	15.8µM*	1.2%	1.9	-3.1%
O=C(NC1CC1)C1=C[C@@H](c2c[nH]c3ccccc23)C[C@@H](OCc2ccc(CO)cc2)O1	-3.5	-2.3%	-0.5%	-1.5%	-29.4	25.1µM*
O=C(CSc1nncn1-c1ccccn1)Nc1cccc(Cl)c1	1.1	-6.0%	-3.3%	5.0%	8.8	18.7%
Cc1ccc(-c2csc(NC(=O)c3ccccc3F)c2C(=O)O)cc1	-70.4*	-7.1%	7.5%	3.8%	x	x
CCN1/C(=C2\C(=O)N(C)C(=S)N2C)C=Cc2ccccc21	u	-18.5%	-3.9%	9.0%	-22.6	u
Cc1ccc(CSc2nc3cccnc3n2Cc2nc(-c3ccccc3F)oc2C)cc1	x	x	-20.4%	x	x	x
NC(c1csc(Nc2nccc(C(F)(F)F)n2)n1)C1CCCCC1 (stereo not given)	0.8	x	x	x	-8.2	x
COc1ccc(C(=O)NNC(=S)NC(=O)c2cccc([N+](=O)[O-])c2)cc1	-5.6	x	x	x	-4.9	x
COc1ccc(Oc2nc(-c3ccccn3)ncc2OC)cc1	u	3.6%	-9.1%	0.1%	-16.3	9.5%
CC[C@H](C)[C@H](NC(=O)[C@H](C)NC(=O)[C@@H](N)C(C)C)C(=O)N[C@H](C(=O)N[C@H](C(=O)N[C@@H](CC(C)C)C(=O)N[C@H](C(=O)N[C@@H](CCCCN)C(=O)O)C(C)C)C(C)C)[C@@H](C)O	x	x	-8.5%	x	x	x
COc1ccc(Cc2c3cc(OC)c(OC)cc3cc[n+]2C)cc1OC	0.8	-8.3%	1.7%	1.9%	-0.5	u
CCOC(=O)c1c(-c2cccs2)csc1NC(=O)CNCCN1CCOCC1	x	0.6%	-16.7%	-3.8%	x	22.4µM*
N#CC1=C(N)OC2=C(CCC/C2=C/c2ccoc2)C1c1ccoc1 (stereo not given)	x	-24.1%	3.5%	-1.9%	x	25.1µM*
Nc1ccccc1Sc1nc2ccccc2[nH]1	-18.6	-5.5%	-3.7%	10.3%	3.4	12.6µM*
CCNc1ccccc(C(=O)/C=C/c2ccc3c(c2)OCO3)c1=O	-21.0	6.3%	-1.3%	-3.0%	-1.5	20µM*
Cc1n[nH]c(=S)n(NC(=O)/C=C/C(=O)Nn2c(=S)[nH]nc(C)c2=O)c1=O	-88.3*	4.8%	0.1%	-0.8%	u	u
O=C(CSc1nnc(-c2ccccn2)o1)Nc1ccccc1	-22.4	8.8%	-5.5%	5.0%	-21.4	-16.3%
Cc1nn(C)c2c1c(C(F)(F)F)cc(=O)n2C(C)C(=O)NCc1ccccc1 (stereo not given)	x	x	-7.9%	x	x	x
NC(=O)c1ccsc1NC(=O)COC(=O)/C=C/c1ccc([N+](=O)[O-])cc1	-7.3	26.2%	-0.7%	x	-16.6	20.9%
COc1ccc(N2C(=O)CSC23C(=O)N(CC(=O)Nc2ccccc2F)c2ccccc23)cc1 (stereo not given)	x	x	-6.3%	x	x	x
CC(C)CC(N)c1csc(Nc2ccc(C(=O)c3ccccc3)cc2)n1 (stereo not given)	-2.2	x	x	x	-3.3	x
SMILES	Six1-Eya2 blk	Eya2 phos inh	Apoferritin bind	GALK inhibitor	CtBP-E1A blk	KDM4E inh
Cc1cc(SCC(=O)N/N=C/c2ccc(O)c(O)c2)c(C)cc1Br	-0.4	-0.4%	22.4µM*	-0.3%	-0.2	u
CCOc1cc(/C=N/Nc2ncc(C)c(=O)[nH]2)ccc1O	u	u	7.0%	5.7%	-80.5*	x
O=C(NN=C(c1ccccc1)c1ccccn1)c1ccccc1	-68.2*	-16.5%	x	x	6.4	x
CC1=C(O)C(=O)C(C2=C(O)C(=O)C(C)=C(O)C2=O)=C(O)C1=O	-91.8*	x	x	x	-84.7*	x
Cc1cc(NS(=O)(=O)c2ccc(Nc3nc(-c4ccc(C)c(C)c4)cs3)cc2)no1	-10.9	-8.9%	u	0.4%	-4.7	3.8%
O=[N+]([O-])c1ccccc1Nc1ccccc1	-67.1*	-6.6%	u	-0.7%	u	2.8%
COc1ccccc1-c1coc2cc(OC(=O)/C=C/c3ccccc3)ccc2c1=O	-17.0	2.5%	7.2%	1.3%	-67.7*	-10.6%
O=C(O)c1ccc(O)c2ncccc12	x	-13.3%	x	x	x	x
CC(C)C[C@H](N)C(=O)N[C@H](C(=O)N[C@@H](CCCN=C(N)N)C(=O)N[C@H](CS)C(=O)NCC(=O)N[C@@H](CCCCN)C(=O)N[C@@H](Cc1cnc[nH]1)C(=O)N[C@@H](CO)C(=O)N[C@@H](CCCN=C(N)N)C(=O)O)C(C)C	x	x	-5.4%	x	x	x
COc1ccc(CCNC(=O)C2CC2)cc1OC	-1.6	-5.3%	-8.9%	5.0%	-0.1	4.8%
Nc1ccc(O)cc1C(=O)OCC(=O)C12CC3CC(CC(C3)C1)C2	-4.9	-11.8%	31.6µM*	6.0%	-16.6	u
NC(=S)N=Nc1c(O)[nH]c2ccc(F)cc12	-79.7*	-19.2%	-3.3%	x	12.9	7.4%
O=C(CN1C(=O)c2ccccc2S1(=O)=O)c1ccc(F)c(F)c1	10.1	12.4%	u	-2.5%	2.8	x
O=C(/C=C/c1ccccc1)OC1CC(O)C2(O)C=CO[C@@H](OC3OC(CO)C(O)C(O)C3O)C12 (stereo not given in full)	x	x	2.4%	x	x	u
CCN1C(=O)/C(=C2\SC(=S)N(NC(=O)c3ccccc3O)C2=O)c2ccccc21	-90.0*	-2.8%	1.4%	-1.0%	-96.6*	25.1µM*
CCN1C(=NCC(C)C)N[C@@H](c2ccccc2)[C@H](C(=O)OC)[C@H]1C	x	8.9%	-4.3%	x	x	x
O=C(CN1CCCc2ccccc21)N/N=C/c1ccccc1	-11.0	-10.5%	-4.5%	-3.2%	-11.9	-24.8%
CC(=O)N/N=C/c1cc(C(C)C)cc(/C=N/NC(C)=O)c1O	-74.5*	-0.8%	-0.8%	1.7%	-83.8*	u
C/C(=N\NC(=O)c1ccncc1)c1cc2ccccc2o1	-2.3	-0.8%	-9.6%	-5.1%	-7.3	-1.6%
